# High-throughput results as filed in PubChem.
# Shown are actives, neighbours in structure and some others; about 15% of the full set was active somewhere.
# ALOX12 inh: Primary qHTS assay for inhibitors of human arachidonate 12S-lipoxygenase (ALOX12): Round 2; Polyunsaturated fatty acid lipoxygenase ALOX12 (Homo sapiens), P18054; purified 12hLO, xylenol orange hydroperoxide absorbance; Potency, µM (highest dose often 108 µM), without a hit: at the highest dose activity change, negative = inhibition, hits mostly inhibitors; hit rate 1.1% among 580,000; AID 1671190, 2021
#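 Purified human 12hLO (150 nM final) in 25 mM Hepes, 0.01% Triton X-100, pH 7.0 was preincubated 15 min at room temperature with compound. Then 40 uM arachidonic acid was added, 30 min. Hydroperoxide was read by Fe-XO absorbance ratio 573/405 nm.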
# DT40 TDP1 no CPT: qHTS for Inhibitors of human tyrosyl-DNA phosphodiesterase 1 (TDP1): qHTS in cells in absence of CPT | DT40 Tdp1-/- hTDP1 cells, no CPT, ATP luminescence, 48 h | Potency, µM (highest dose often 46.2 µM), for the others: at the highest dose activity change, negative = growth inhibition, actives largely listed as inhibitors | hit rate 15% among 420,000; further: nearly all actives have a fitted effect of over 55% in size
#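 Camptothecin absent (DMSO only). Human TDP1-complemented DT40 knockout cells, 400 cells/well, 37 °C for minimum 48 hr; ATP measured via CellTiter-Glo, 30 min dark incubation, luminescence.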
# ELG1 DNA repair: qHTS screen for small molecules that inhibit ELG1-dependent DNA repair in human embryonic kidney (HEK293T) cells expressing luciferase-tagged ELG1; AID 504467, 2011; hit rate 2.3% among 330,000; HEK293T ELG1-luciferase reporter, luminescence, 16 h; DNA damage induced by 5-fluorouridine; Potency, µM (doses to about 46.1 µM), inactives show top-dose activity change, negative = inhibition, most hits filed as inhibitors; further: nearly all actives have a fitted effect of over 55% in size
#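 Reporter activity after DNA damage by 5-fluorouridine is monitored. Compound-treated cells incubate 16 hr at 37 °C, then ONE-Glo is added for 30 min before luminescence reading.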
# DT40 TDP1 CPT: qHTS for Inhibitors of human tyrosyl-DNA phosphodiesterase 1 (TDP1): qHTS in cells in presence of CPT | hit rate 12% among 420,000 | chicken DT40 Tdp1-/-;hTDP1 cells + 20 nM CPT, ATP luminescence, 48 h | Potency, µM (top dose mostly 46.2 µM), for the others: at the top dose activity change, negative = growth inhibition, most hits filed as inhibitors; further: nearly all actives have a fitted effect of over 55% in size
#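 Chicken DT40 Tdp1-/- cells complemented with human TDP1, 400 cells/well, exposed to compounds plus 20 nM camptothecin for at least 48 h at 37 C; viability read as ATP content by CellTiter-Glo luminescence.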
# Gal4-VP16 FLuc: VP16 counterscreen qHTS for inhibitors of ROR gamma transcriptional activity; AID 2546, 2010; Drosophila S2 Gal4-VP16 UAS-luciferase, luminescence, 20 h; Potency, µM (top dose mostly 53.6 µM), for inactives: at the highest dose activity, negative = inhibition, actives largely listed as inhibitors; hit rate 3.5% among 310,000;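 further: Gal4-VP16 expression switched on by copper sulfate through the metallothionein promoter; nearly all actives have a fitted effect of over 50% in size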
# RORgamma inh: qHTS for inhibitors of ROR gamma transcriptional activity | Drosophila S2 Gal4-RORgamma UAS-luciferase reporter, 20 h | Nuclear receptor ROR-gamma (Mus musculus), P51450 | hit rate 5.4% among 310,000 | Potency, µM (top dose mostly 53.6 µM), for inactives: top-dose activity change, negative = inhibition, hits mostly inhibitors; further: nearly all actives have a fitted effect of over 60% in size
# Target sequence (P51450 whole entry, looked up, the tested form may be a part): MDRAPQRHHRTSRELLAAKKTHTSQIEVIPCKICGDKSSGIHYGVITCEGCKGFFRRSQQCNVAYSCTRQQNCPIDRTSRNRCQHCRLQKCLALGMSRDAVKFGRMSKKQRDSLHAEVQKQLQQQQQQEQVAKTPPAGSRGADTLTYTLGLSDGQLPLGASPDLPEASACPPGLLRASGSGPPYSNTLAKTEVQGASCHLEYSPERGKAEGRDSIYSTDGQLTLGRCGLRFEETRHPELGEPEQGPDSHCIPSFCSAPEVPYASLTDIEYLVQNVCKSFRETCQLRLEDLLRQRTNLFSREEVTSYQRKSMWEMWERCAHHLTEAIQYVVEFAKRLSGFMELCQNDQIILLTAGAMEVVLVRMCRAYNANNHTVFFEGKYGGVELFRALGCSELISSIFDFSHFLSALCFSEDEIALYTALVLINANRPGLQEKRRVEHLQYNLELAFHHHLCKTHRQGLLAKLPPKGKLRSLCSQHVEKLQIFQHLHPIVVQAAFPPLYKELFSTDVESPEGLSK
#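 In this cell-based reporter format, copper sulfate (700 uM final) drives Gal4–ROR gamma fusion expression from a metallothionein promoter in Drosophila Schneider cells; compounds preincubated 1 hr, reporter read after 20 hr at ambient temperature.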
# Active calls of the source: *; u = inconclusive; x = no result shown; ! = a repeat was not active; [ ] = dose if it differs, or a comment. The call rests on the fitted dose curve; in most records, active means well fitted curve in the direction sought with a large enough effect; inconclusive means small, poorly fitted or top-dose-only effect, or another doubt; inactive means no such curve, though single readings can be large; an effect the other way counts as inactive or inconclusive. On the % scale 0 is the no-effect control and ±100 the full control effect; potency means the concentration at half of the fitted maximal effect.
SMILES,ALOX12 inh,DT40 TDP1 no CPT,ELG1 DNA repair,DT40 TDP1 CPT,Gal4-VP16 FLuc,RORgamma inh
CCN(CC)CCCNC(=O)c1cc2c(Cl)nc3ccccc3c2s1,u,u,0%,18µM*,-19%,-28%
CCCC[C@H]1COCCS(=O)(=O)N1Cc1cccc(F)c1,10%,13µM*!,10%,u,0%,-4%
CC(C)c1ccc(OCC(=O)Nc2ccc(N3CCN(C(=O)c4cccs4)CC3)cc2)cc1,11%,x,x,x,x,x
CC[C@H]1OC(=O)[C@H](C)[C@@H](O[C@H]2C[C@@](C)(OC)[C@@H](O)[C@H](C)O2)[C@H](C)[C@@H](O[C@@H]2O[C@H](C)C[C@H](N(C)C)[C@H]2O)[C@](C)(O)C[C@@H](C)C(=NOCOCCOC)[C@H](C)[C@@H](O)[C@]1(C)O,7%,7.3µM*,3%,u,-7%,-1%
CC(Cc1ccc(Br)cc1)NC(=O)C1CC2CCC1C2 (stereo not drawn),5%,x,x,x,x,x
CCc1c(C)nc(N2CCN(c3ccccc3F)CC2)[nH]c1=O,14%,23µM*,5%,u,-1%,1%
COc1cccc(OC)c1-c1nn2c(-c3cc(-c4ccccc4)n[nH]3)nnc2s1,0%,u,u,18µM*,-14%,0%
Cc1ccc(Oc2ncccc2NC(=O)CC2(CC(=O)O)CCCC2)c2c1CCC2,0%,-25%,11%,3%,-6%,-59%
COc1cccc(Cn2c(=O)c(-c3cc(F)cc(F)c3)nc3cnc(N4CCN(C)CC4)nc32)c1,-20%,15%,x,2%,1%,-16%
Cc1nc(-c2ccc(OC(F)(F)F)cc2)sc1C(=O)N1CCC2(CC1)OCCO2,-29%,x,x,x,x,x
Cc1nn(-c2ccccc2)c(N2CCCCC2)c1/C=N/NC(=O)c1ccncc1,-1%,23µM*,u,13µM*,-1%,u
COc1cccc(C(=O)Nc2nc(-c3ccc(S(=O)(=O)N4CCOCC4)cc3)cs2)c1,-25%,12µM*,u,21µM*,x,-27%[0.365 µM]
CN1C(=O)C(C)(C)c2cc(S(=O)(=O)NCc3ccc(C(=O)Nc4ccc(Cl)cc4)cc3)ccc21,-15%,13µM*,x,18µM*,x,x
N#Cc1ccc(OCCn2cc(S(=O)(=O)N3CCCC3)ccc2=O)cc1,35%,x,x,x,x,x
CCC1=NN(C(=O)c2ccc([N+](=O)[O-])cc2)C(O)(c2ccccc2)C1 (stereo not drawn),u,u,u,u,u,-35%[1.91 µM]
O=C(NC1CCCCCC1)c1cc(-c2cccc(Br)c2)nc2ccccc12,11%,x,x,x,x,x
CCN(CC)c1nc(Nc2ccc([N+](=O)[O-])cc2)nc(N(CC)CC)n1,-6%,21µM*,u,26µM*,0%,u
CC(=O)Oc1ccc(N(C(C)=O)S(=O)(=O)c2ccc3ccccc3c2)cc1,-1%,21µM*,21µM*,u,1%,u
CN(C)c1ccc(/C=N/NC(=O)c2cc(-c3ccc4c(c3)OCO4)n[nH]2)cc1,138%,21µM*,27%,18µM*,24%,-4%
CCOCCCn1c(=S)[nH]c2ncccc2c1=O,-17%,-2%,u,-6%,u,10µM*
c1ccc(-c2cc3c(N4CCN(c5ncccn5)CC4)ncnc3s2)cc1,-13%,u,-22%,u,0%,17%
Cc1ccc(OCCN2C(=O)C(=O)c3cccc(C)c32)cc1,1%,2.9µM*,8%,2.3µM*,-5%,-18%
COc1cccc(CNC(=O)[C@@H]2C[C@@H](O)CN2C2CCN(C(=O)CCn3nc(C)cc3C)CC2)c1,55%,x,x,x,x,x
